Results on seven compounds are retold here after PubChem BioAssay (Tox21).

Test [1] in a line: qHTS assay to identify aromatase inhibitors - cell viability counter screen (AID 743084).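 Also: cells stimulated with testosterone during compound exposure; nearly all actives have a fitted effect of over 55% in size.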 Also: potency is read from the fitted curve at half-maximal effect.
The target of test [2] is Aryl hydrocarbon receptor (Homo sapiens) (UniProt P35869). The test can be described thus: qHTS assay to identify small molecule that activate the aryl hydrocarbon receptor (AhR) signaling pathway (AID 743085).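 Also: HG2L7.5c1 human HepG2 liver cells with stably integrated DRE-driven firefly reporter; series mostly up to about 70 µM; nearly all actives have a fitted effect of over 15% in size.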 The method, boiled down:
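A multiplexed format paired cell viability (CellTiter-Fluor fluorescence) with AhR-dependent luciferase output (ONE-Glo luminescence) in the same wells of HepG2 DRE-luc cells after 24 h compound exposure at 37C.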
In general terms: In qHTS, concentration-response curves come from the screen itself.

Test [3] is described as follows: qHTS assay to identify small molecule that activate the aryl hydrocarbon receptor (AhR) signaling pathway - cell viability counter screen (AID 743086). Also: series mostly up to about 70 µM; nearly all actives have a fitted effect of over 45% in size. The method in brief: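 Cytotoxicity counter screen: CellTiter-Fluor signal (30 min, 37 C) in 4000 HepG2 cells/well carrying the DRE-luciferase reporter, following 24 h compound exposure at 37 C.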
For test [4], the target named is Peroxisome proliferator-activated receptor gamma (Homo sapiens) (UniProt P37231). Briefly: qHTS assay to identify small molecule agonists of the peroxisome proliferator-activated receptor gamma (PPARg) signaling pathway (AID 743094; active = well fitted activation curve with a large enough effect in the signal ratio in the repeat runs, not every such curve was filed as active; the % refers to the signal ratio). The method in brief: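 Following 5 h plating at 37C, PPARg-bla HEK293H cells receive compound or DMSO for 17 h; fluorescence intensity is recorded after LiveBLAzer B/G loading for 1 h at room temperature.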

Test [5] has the same target. The test can be described thus: qHTS assay to identify small molecule antagonists of the peroxisome proliferator-activated receptor gamma (PPARg) signaling pathway (AID 743191; calls by dose curve; also: series mostly up to about 63 µM; nearly all actives have a fitted effect of over 30% in size). The method, boiled down: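 Beta-lactamase reporter under UAS control in HEK293H PPARg-bla cells; compound treatment 17 h at 37C. Read-out: fluorescence intensity after 1 h room-temperature incubation with LiveBLAzer B/G FRET substrate.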

Test [6] is described as follows: qHTS assay to identify small molecule antagonists of the peroxisome proliferator-activated receptor gamma (PPARg) signaling pathway - cell viability counter screen (AID 743194). Also: nearly all actives have a fitted effect of over 55% in size. The method in brief: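 Viability was measured as CellTiter-Glo luminescence in GeneBLAzer PPARg UAS-bla HEK293H cells. These cells had been exposed 17 h at 37 C to compounds together with rosiglitazone at 50 nM final, with the beta-lactamase readout taken in the same wells.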

Test [7] in a line: qHTS assay for small molecule agonists of the antioxidant response element (ARE) signaling pathway (AID 743202; active = well fitted activation curve with a large enough effect in the signal ratio in the repeat runs, not every such curve was filed as active; the % refers to the signal ratio; also: potency is read from the fitted curve at half-maximal effect). The method, boiled down: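 Quantitative high-throughput format in HepG2 cells bearing an integrated ARE-beta-lactamase reporter. Compound exposure lasted 16 h at 37 C, and fluorescence was read 2 h after adding LiveBLAzer B/G substrate at room temperature.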
The nature of test [8]: qHTS assay for small molecule agonists of the antioxidant response element (ARE) signaling pathway - cell viability counter screen (AID 743203; calls by dose curve; also: nearly all actives have a fitted effect of over 55% in size). The method, boiled down:
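Compounds in DMSO were pinned onto ARE-bla HepG2 cells plated 5 hrs earlier at 2,000 cells/well. Sixteen hours later at 37C/5% CO2, CellTiter-Glo was added and luminescence measured after 30 min at room temperature.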

Test [9] in a line: qHTS assay for small molecule activators of the heat shock response signaling pathway - cell viability counter screen (AID 743209). Also: nearly all actives have a fitted effect of over 50% in size. The method in brief:
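Counter screen for cytotoxicity in HeLa HSE-bla reporter cells. Treatment was 5 h at 37 C; viability was detected by luminescent ATP assay (CellTiter-Glo) in the same wells as the beta-lactamase read.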

The nature of test [10]: qHTS assay for small molecule activators of the heat shock response signaling pathway (AID 743210; active = well fitted activation curve with a large enough effect in the signal ratio in the repeat runs, with a control signal flat, not every such curve was filed as active; the % refers to the signal ratio;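 also: HeLa cells with beta-lactamase reporter driven by heat shock elements; series mostly up to about 63 µM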). The method in brief:
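HeLa HSE-bla cells, overnight plating; cpd in DMSO 5 h, 37 C; LiveBLAzer B/G FRET substrate 2.5 h RT; fluorescence intensity read.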

Test [11] is described as follows: qHTS assay to identify small molecule agonists of the peroxisome proliferator-activated receptor delta (PPARd) signaling pathway - cell viability counter screen (AID 743211). Also: nearly all actives have a fitted effect of over 55% in size. The method, boiled down:
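Tox21 library compounds, delivered in DMSO, were incubated 17 h with PPARd-bla HEK293H cells; cytotoxicity was taken from CellTiter-Glo luminescence read 30 min after reagent addition.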

In test [12] the target is Peroxisome proliferator-activated receptor delta (Homo sapiens) (UniProt Q03181). Briefly: qHTS assay to identify small molecule agonists of the peroxisome proliferator-activated receptor delta (PPARd) signaling pathway (AID 743212; calls by dose curve). The method, boiled down:
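HEK293H PPARd-bla cells; 5 h preincubation 37 C/5% CO2; compound (DMSO) 37 C; LiveBLAzer B/G FRET substrate 2 h RT; fluorescence intensity.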

Test [13] is described as follows: qHTS assay to identify small molecule antagonists of the peroxisome proliferator-activated receptor delta (PPARd) signaling pathway - cell viability counter screen (AID 743213). Also: nearly all actives have a fitted effect of over 50% in size. The method, boiled down: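 Viability counter-screen, qHTS format: PPARd-bla HEK293H, L165041 300 nM final, 17 h compound exposure at 37 C, CellTiter-Glo luminescence after 30 min RT.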

A short description of test [14]: qHTS assay to identify small molecule agonists of the farnesoid-X-receptor (FXR) signaling pathway - cell viability counter screen (AID 743218). Also: nearly all actives have a fitted effect of over 45% in size. The method in brief: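 After 16 h at 37 C with test compounds, FXR-bla HEK 293T cells were given LiveBLAzer B/G substrate for 2 h at RT and then CellTiter-Glo; luminescence was taken after 30 min.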
The nature of test [15]: qHTS assay to identify small molecule antagonists of the farnesoid-X-receptor (FXR) signaling pathway - cell viability counter screen (AID 743221; active = well fitted cell-killing curve with a large enough effect in the repeat runs, not every such curve was filed as active; also: nearly all actives have a fitted effect of over 50% in size). The method, boiled down: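 Cytotoxicity is taken from ATP luminescence (CellTiter-Glo, 30 min, room temperature) in FXR-bla HEK 293T cells previously incubated 16 h at 37 C with compound and chenodeoxycholic acid at 50 uM final.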

Test [16] deals with Vitamin D3 receptor (Homo sapiens) (UniProt P11473). Briefly: qHTS assay to identify small molecule agonists of the vitamin D receptor (VDR) signaling pathway (AID 743222; calls by dose curve). The method in brief:
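VDR-bla cells were seeded, left 4 h, treated with compounds in DMSO for 16 h, incubated 2 h at RT with B/G FRET substrate, and read for fluorescence.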

Test [17] has the same target. The test can be described thus: qHTS assay to identify small molecule antagonists of the vitamin D receptor (VDR) signaling pathway (AID 743223; active = well fitted inhibition curve with a large enough effect in the signal ratio in the repeat runs, not every such curve was filed as active; the % refers to the signal ratio). The method, boiled down:
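Quantitative HTS in VDR-bla reporter cells stimulated with 1alpha,25-dihydroxyvitamin D3, 3 nM final. Compound exposure 16 h, 37C, 5% CO2. Read-out: beta-lactamase FRET substrate fluorescence, 2 h RT.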

Test [18] has as its target Peroxisome proliferator-activated receptor delta (Homo sapiens) (UniProt Q03181). The test can be described thus: qHTS assay to identify small molecule antagonists of the peroxisome proliferator-activated receptor delta (PPARd) signaling pathway (AID 743215; active = well fitted inhibition curve with a large enough effect in the signal ratio in the repeat runs, not every such curve was filed as active; the % refers to the signal ratio;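 also: cells stimulated with agonist L165041 at 300 nM final during compound exposure; series mostly up to about 62 µM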). The method, boiled down:
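With L165041 present at 300 nM final, compounds were incubated 17 h at 37 C on PPARd UAS-bla HEK293H cells. A FRET-based beta-lactamase substrate was then applied for 2 h at room temperature and fluorescence intensity recorded.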

The target of test [19] is Bile acid receptor (Homo sapiens) (UniProt Q96RI1). The test can be described thus: qHTS assay to identify small molecule antagonists of the farnesoid-X-receptor (FXR) signaling pathway (AID 743217; active = well fitted inhibition curve with a large enough effect in the signal ratio in the repeat runs, not every such curve was filed as active; the % refers to the signal ratio). The method in brief:
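In this cell-based antagonist screen, inhibition of CDCA-driven (50 uM final) UAS-beta-lactamase expression in HEK 293T cells was measured by FRET fluorescence following 16 h compound exposure at 37 °C.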

For test [20] the target is unchanged. Briefly: qHTS assay to identify small molecule agonists of the farnesoid-X-receptor (FXR) signaling pathway (AID 743220; active = well fitted activation curve with a large enough effect in the signal ratio in the repeat runs, not every such curve was filed as active; the % refers to the signal ratio). The method, boiled down:
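Beta-lactamase reporter under UAS control in GeneBLAzer FXR HEK 293T cells (5000/well) measured with LiveBLAzer FRET substrate after 2 h at room temperature. Compound exposure lasted 16 h at 37C.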

“And” between values parts separate entries of the source, which are not always exact repeats. Equal entries are not always repeated. Records with an inconclusive call do not appear. Some structures have more than one record in an assay (separate samples or runs), and their calls can disagree. The source made the active and inactive calls. Unless noted, calls follow the shape of the dose curve; as a rule, active = well fitted curve in the direction sought with a large enough effect in the repeat runs; inconclusive = weak or mixed curves; inactive = no such curve, though single readings can be large; an effect the other way counts as inactive or inconclusive.

Sequence of Peroxisome proliferator-activated receptor delta (Homo sapiens) (Q03181 whole entry, looked up): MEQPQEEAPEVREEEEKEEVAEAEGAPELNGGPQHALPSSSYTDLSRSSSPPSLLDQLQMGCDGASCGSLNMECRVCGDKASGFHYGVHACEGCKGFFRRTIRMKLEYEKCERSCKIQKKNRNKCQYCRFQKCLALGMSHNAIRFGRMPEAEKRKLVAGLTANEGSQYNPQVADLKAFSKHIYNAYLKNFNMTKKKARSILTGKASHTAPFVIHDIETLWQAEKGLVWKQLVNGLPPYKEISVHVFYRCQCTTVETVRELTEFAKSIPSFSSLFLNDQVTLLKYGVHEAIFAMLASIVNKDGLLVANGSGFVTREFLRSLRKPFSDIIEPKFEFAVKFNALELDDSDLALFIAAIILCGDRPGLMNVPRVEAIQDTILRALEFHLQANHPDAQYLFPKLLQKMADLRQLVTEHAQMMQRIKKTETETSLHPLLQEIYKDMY
Sequence of Aryl hydrocarbon receptor (Homo sapiens) (P35869 whole entry, looked up): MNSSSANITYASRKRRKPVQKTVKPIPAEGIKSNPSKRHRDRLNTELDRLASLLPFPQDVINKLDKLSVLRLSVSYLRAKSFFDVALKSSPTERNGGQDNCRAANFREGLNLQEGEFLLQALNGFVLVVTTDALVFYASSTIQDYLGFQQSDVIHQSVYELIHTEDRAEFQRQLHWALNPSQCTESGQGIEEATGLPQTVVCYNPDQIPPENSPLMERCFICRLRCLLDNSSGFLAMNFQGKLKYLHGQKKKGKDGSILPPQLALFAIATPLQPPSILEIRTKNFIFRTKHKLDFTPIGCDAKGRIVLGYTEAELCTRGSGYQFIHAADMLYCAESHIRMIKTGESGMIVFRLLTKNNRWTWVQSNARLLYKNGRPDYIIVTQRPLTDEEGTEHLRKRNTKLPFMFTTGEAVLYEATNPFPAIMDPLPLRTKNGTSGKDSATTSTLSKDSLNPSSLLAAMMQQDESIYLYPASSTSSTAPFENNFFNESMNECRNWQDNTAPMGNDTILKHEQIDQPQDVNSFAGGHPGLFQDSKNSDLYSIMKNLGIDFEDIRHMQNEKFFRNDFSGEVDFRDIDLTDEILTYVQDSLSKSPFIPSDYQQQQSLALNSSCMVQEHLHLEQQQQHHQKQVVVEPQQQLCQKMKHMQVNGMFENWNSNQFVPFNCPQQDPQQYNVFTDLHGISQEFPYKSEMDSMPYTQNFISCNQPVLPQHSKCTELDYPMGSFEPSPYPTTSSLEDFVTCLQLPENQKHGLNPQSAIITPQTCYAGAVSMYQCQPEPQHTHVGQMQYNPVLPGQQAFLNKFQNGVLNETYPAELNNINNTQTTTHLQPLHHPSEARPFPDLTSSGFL
Sequence of Peroxisome proliferator-activated receptor gamma (Homo sapiens) (P37231 whole entry, looked up): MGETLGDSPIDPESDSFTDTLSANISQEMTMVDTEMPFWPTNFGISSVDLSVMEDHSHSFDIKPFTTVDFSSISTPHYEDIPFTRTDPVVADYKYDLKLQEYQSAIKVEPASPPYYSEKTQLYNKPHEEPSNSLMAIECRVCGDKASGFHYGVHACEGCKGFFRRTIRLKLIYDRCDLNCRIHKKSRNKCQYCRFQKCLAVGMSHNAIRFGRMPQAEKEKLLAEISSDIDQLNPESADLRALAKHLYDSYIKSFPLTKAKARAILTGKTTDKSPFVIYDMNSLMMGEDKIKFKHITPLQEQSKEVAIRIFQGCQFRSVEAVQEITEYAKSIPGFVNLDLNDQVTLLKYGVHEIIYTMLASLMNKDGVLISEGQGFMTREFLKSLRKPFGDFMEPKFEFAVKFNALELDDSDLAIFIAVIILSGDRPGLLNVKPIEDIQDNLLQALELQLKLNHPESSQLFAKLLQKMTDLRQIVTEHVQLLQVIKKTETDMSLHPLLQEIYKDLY
Sequence of Bile acid receptor (Homo sapiens) (Q96RI1 whole entry, looked up): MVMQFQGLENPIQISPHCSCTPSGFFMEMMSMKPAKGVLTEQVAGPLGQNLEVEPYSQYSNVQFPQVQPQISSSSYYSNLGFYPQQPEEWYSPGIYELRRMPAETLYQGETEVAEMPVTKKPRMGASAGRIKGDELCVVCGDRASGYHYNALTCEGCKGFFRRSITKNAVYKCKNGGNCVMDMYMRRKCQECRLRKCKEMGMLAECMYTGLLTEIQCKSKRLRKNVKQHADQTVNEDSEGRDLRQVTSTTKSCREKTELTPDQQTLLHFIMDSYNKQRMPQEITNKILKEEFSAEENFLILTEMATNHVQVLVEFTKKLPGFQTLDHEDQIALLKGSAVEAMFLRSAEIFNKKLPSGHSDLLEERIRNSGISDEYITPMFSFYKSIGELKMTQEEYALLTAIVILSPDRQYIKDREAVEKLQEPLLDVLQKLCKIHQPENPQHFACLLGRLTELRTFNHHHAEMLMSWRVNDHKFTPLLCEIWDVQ
Sequence of Vitamin D3 receptor (Homo sapiens) (P11473 whole entry, looked up): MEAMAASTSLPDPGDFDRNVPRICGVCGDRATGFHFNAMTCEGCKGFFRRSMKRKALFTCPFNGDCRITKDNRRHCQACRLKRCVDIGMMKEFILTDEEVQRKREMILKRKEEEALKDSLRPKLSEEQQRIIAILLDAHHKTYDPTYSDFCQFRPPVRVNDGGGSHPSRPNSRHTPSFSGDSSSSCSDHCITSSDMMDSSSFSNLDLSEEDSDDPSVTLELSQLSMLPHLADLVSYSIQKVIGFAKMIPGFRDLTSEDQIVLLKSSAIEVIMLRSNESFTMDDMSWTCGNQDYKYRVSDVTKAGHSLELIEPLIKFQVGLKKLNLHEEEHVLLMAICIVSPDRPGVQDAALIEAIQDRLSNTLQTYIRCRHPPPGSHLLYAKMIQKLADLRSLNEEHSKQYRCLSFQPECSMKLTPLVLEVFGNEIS

Regarding `C=CC(=O)NC(C)(C)CS(=O)(=O)O`, the Potency result in test [1], in test [2], in [3], in test [4], in test [5] and in test [6] was “inactive” throughout. For the same compound, the Potency entry in test [7], in [8], in test [11], in test [13], in test [14] and in test [17] was “inactive” in each case. In addition, the compound was called inactive in test [9], in [10], in test [12], in test [15] and in [16].
Regarding `C=C(C)C(N)=O`, the Potency entry in test [1], in [2], in test [3], in test [4], in test [5] and in test [6] was “inactive” in each case. Moreover, the Potency result in [7], in test [8], in [11], in test [13], in test [14] and in test [17] was “inactive” each time. Besides, the compound was classed as inactive in [9], in test [10], in test [15] and in test [16].
For `C1CNCCN1`, the Potency entry in test [1], in [2], in test [3], in test [4], in test [5] and in test [6] was “inactive” throughout. Besides, the Potency entry in [7], in test [8], in [11], in test [13], in [14] and in test [17] was “inactive” each time. The outcome in [9], in [10], in test [15] and in test [16] was inactive.
Turning to `CC(C)(C)NCC(O)c1ccc(O)c(CO)c1` (stereo not drawn), the Potency entry in test [1], in test [2], in [3], in [4], in test [5] and in test [6] was “inactive” throughout. For the same compound, the Potency entry in test [7], in [8], in test [11], in [13] and in test [14] was “inactive” each time. Further, the compound was called inactive in [9], in test [10], in [12] and in [15].
Regarding `CC(=O)OC/C=C(C)/C=C/C=C(C)/C=C/C1=C(C)CCCC1(C)C`, the Potency entry in [1] was “inactive and 66.9 µM (active) and 61.1 µM (active)”; in test [7], 59.6 µM (active). Besides, the Potency result in [2], in test [3], in test [4], in test [5], in test [6] and in test [8] was “inactive” each time. Moreover, the Potency result in test [13], in [14] and in test [17] was “inactive” throughout. Besides, the compound was called inactive in test [9], in [12], in test [15] and in test [16].
For the compound `NC(N)=NC(N)=NCCc1ccccc1`, the Potency result in test [1], in test [2], in test [3], in test [4], in test [5] and in test [6] was “inactive” in each case. The Potency entry in test [8], in test [11], in test [13] and in [14] was “inactive” each time. In addition, in test [7], the Potency is 6.08 µM (active) and 6.68 µM (active). The outcome in test [9], in [10], in [12] and in [15] was inactive.
Take `COc1cc(C=O)ccc1O`: the Potency entry in [1], in test [2], in test [3], in [4], in [5] and in test [6] was “inactive” throughout. Besides, the Potency entry in test [7], in test [8], in test [11], in [13], in test [19] and in [14] was “inactive” in each case. In [17], the Potency entry was “inactive”. The call in [9], in test [12], in test [18], in test [20], in [15] and in test [16] was inactive.
